The nature of experiment [1]: anti-His antibody binders, primary screen, artefact control for SMM control protein annotation, biochemical, small-molecule microarray, 635 nm fluorescence (AID 1128).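 Note: score merges feature fluorescence with signal-to-noise for each printed compound spot.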 To be noted: anti-His Alexa647 antibody binding, higher = more signal.
For experiment [2], the system named is Human papillomavirus type 1a E7 protein (residues 1-88). Kind of experiment: HPV1a E7 small-molecule binders, primary screen, biochemical, small-molecule microarray, residues 1-88, 635 nm (AID 1129). To be noted: small-molecule microarray binding, fluorescence 635 nm; higher = more signal.
In experiment [3] the target is Focal adhesion kinase 1 (Homo sapiens) (UniProt Q05397). Briefly: small-molecule microarray binders of FAK, primary screen, biochemical, 635/667 nm fluorescence, BSA, DTT (AID 1130).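 Note: composite of spot emission at 667 nm and signal to noise over triplicate slides.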 Conditions: PTK2 binding, 635 nm fluorescence, higher = more signal.
Focal adhesion kinase 1 (Homo sapiens), sequence (Q05397 whole entry, looked up): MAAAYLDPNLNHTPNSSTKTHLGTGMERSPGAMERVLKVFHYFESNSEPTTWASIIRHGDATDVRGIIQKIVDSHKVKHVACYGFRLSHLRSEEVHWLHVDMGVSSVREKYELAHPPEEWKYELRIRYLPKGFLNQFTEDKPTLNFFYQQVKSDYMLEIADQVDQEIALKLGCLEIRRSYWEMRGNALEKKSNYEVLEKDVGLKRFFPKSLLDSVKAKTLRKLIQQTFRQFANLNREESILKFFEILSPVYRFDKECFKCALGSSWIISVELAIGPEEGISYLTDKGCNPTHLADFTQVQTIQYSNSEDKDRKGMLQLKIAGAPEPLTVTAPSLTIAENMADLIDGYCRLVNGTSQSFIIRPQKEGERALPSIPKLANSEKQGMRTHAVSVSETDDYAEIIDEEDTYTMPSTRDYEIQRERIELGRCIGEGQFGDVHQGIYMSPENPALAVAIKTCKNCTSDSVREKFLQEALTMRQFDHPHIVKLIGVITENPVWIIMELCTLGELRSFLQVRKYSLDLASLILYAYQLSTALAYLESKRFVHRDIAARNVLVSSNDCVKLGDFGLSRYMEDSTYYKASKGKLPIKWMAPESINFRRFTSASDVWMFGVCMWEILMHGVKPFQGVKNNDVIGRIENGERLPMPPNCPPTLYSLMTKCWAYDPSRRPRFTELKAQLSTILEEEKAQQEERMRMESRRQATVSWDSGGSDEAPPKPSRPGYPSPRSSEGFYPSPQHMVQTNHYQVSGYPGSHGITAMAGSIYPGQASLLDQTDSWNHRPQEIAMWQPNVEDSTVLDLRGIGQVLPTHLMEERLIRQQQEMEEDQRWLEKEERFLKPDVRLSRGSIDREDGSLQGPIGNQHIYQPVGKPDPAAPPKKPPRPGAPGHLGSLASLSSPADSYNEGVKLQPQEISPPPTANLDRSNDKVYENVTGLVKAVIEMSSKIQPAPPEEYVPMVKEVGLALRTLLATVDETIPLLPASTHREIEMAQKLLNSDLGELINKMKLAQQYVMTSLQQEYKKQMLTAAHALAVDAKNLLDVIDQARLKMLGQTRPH
In experiment [4] the test system is Fibrinogen (Alexa647-labelled). Kind of experiment: fibrinogen binders on compound microarrays, profiling panel, artefact control for SMM control-protein annotation, biochemical, small-molecule microarray, 635/667 nm fluorescence (AID 1131).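 Note: z-score merges 667 nm fluorescence with per-spot signal-to-noise over triplicate slides.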 Conditions: fibrinogen-A647 binding fluorescence, higher = more signal.
Experiment [5] concerns the target Follistatin (Homo sapiens) (UniProt P19883). Briefly: follistatin binders on small-molecule microarrays, primary screen, biochemical, small-molecule microarray, 635/667 nm fluorescence (AID 1132). Conditions: FST binding, 635 nm fluorescence, higher = more signal.
Experiment [6] has as its target Fibroblast growth factor 2 (Homo sapiens) (UniProt P09038). Briefly: FGF2 binders on small-molecule microarrays, primary screen, biochemical, small-molecule microarray, 635/667 nm fluorescence (AID 1133). Conditions: small-molecule microarray binding, FGF2, fluorescence 635/667; higher = more signal.
Experiment [7] in a line: mitochondrial membrane potential change in A549 cells, profiling panel, cell-based, JC-1 fluorescence, basal, 24 h, 100 nL (AID 1138).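 Note: A549 lung adenocarcinoma cells under basal conditions with no added stimulus; test concentration not given here.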 To be noted: higher = more signal.
Experiment [8] has as its system Lefty1. Briefly: Lefty1 binders on small-molecule microarrays, primary screen, biochemical, small-molecule microarray, 635/667 nm fluorescence (AID 1139). Conditions: small-molecule microarray binding, fluorescence 635/667; higher = more signal.
For experiment [9], the system named is wheat germ agglutinin (Triticum aestivum), Alexa647-labelled. Briefly: wheat germ agglutinin binders on compound microarrays, profiling panel, artefact control for SMM control-protein annotation, biochemical, small-molecule microarray, 635/667 nm fluorescence (AID 1140).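 Note: score merges 667 nm feature emission with signal to noise over triplicate slides.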 Conditions: WGA-A647 binding, 635 nm fluorescence, higher = more signal.
The target in experiment [10] is Luciferin 4-monooxygenase (Photinus pyralis) (UniProt P08659). Kind of experiment: firefly luciferase enzyme inhibitors, primary screen, biochemical, luminescence, purified enzyme, 2006 set (AID 1141).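 Note: cell-free assay with purified firefly luciferase at 100 ng per well in PBS; test concentration not given here.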 Conditions: SteadyGlo luminescence, 30 min, higher = more signal, called active from +8 up or from −8 down.
Luciferin 4-monooxygenase (Photinus pyralis), sequence (P08659 whole entry, looked up): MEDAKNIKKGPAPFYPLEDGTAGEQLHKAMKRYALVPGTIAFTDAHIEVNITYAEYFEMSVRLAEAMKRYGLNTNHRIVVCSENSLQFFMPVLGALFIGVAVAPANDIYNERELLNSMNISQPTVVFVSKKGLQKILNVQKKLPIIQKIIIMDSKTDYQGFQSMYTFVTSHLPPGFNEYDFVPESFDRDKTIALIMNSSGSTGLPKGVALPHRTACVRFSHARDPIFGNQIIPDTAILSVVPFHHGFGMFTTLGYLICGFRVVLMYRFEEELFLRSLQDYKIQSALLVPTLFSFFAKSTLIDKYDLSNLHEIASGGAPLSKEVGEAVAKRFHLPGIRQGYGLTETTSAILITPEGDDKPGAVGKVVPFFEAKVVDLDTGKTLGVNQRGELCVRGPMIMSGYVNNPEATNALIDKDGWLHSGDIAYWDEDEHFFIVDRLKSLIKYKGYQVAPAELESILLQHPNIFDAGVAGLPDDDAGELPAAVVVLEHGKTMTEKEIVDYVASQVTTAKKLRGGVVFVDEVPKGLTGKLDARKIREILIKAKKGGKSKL
Experiment [11] relates to Wnt5a (protein binding on small-molecule microarray). Kind of experiment: Wnt5a binders on small-molecule microarray, primary screen, biophysical, 635/667 nm fluorescence (AID 1142).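 Note: fluorescence read at 667 nm with signal to noise per printed feature.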 To be noted: 635 nm fluorescence, higher = more signal.
Experiment [12] is described as follows: cell viability in Huh7 cells, primary screen, cytotoxicity control for HCV replication inhibitor project, CellTiter-Glo luminescence, basal, 48 h (AID 1143).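 Note: Huh7 hepatoma cells carrying a hepatitis C replication reporter with no stimulus; test concentration not given here.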 Conditions: Huh7 HCV replicon, higher = more signal, called active from +8 up or from −8 down. A general note: In ATP-based viability assays light output follows the ATP content of the culture.
The nature of experiment [13]: P. aeruginosa biofilm formation inhibitors, primary screen, PAO1 strain, BacTiter-Glo luminescence, LB-PBS (AID 1144). To be noted: 12 h, higher = more signal.
Experiment [14] can be described thus: CREB reporter modulators without forskolin, primary screen, cell-based, PC12, CRE-LacZ reporter, unstimulated (AID 1145). Conditions: no forskolin, luminescence, 4.5 h, higher = more signal, called active from +8 up or from −8 down.
Experiment [15] can be described thus: CREB reporter modulators under forskolin, primary screen, cell-based, PC12, CRE-LacZ reporter, forskolin-stimulated (AID 1146).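 Note: PC12 cells with 6xCRE LacZ reporter stimulated by forskolin 10 µM; beta-galactosidase reporter signal reflecting CREB driven transcription.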 Conditions: luminescence, 4.5 h, higher = more signal, called active from +8 up or from −8 down.
Experiment [16] concerns the target Streptavidin (Streptomyces avidinii) (UniProt P22629). Kind of experiment: streptavidin binders on small-molecule microarray, primary screen, artefact control for SMM compound annotation, biophysical, 635/667 nm fluorescence (AID 1147).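 Note: signal reflects streptavidin binding to arrayed compounds as a control protein.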 Conditions: streptavidin binding, higher = more signal.
A short description of experiment [17]: small-molecule binders of probe aInhba, primary screen, biochemical, small-molecule microarray, 635/667 nm fluorescence (AID 1148).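 Note: score merges 667nm spot fluorescence with signal-to-noise for antibody binding to printed compounds.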 To be noted: higher = more signal.
Experiment [18] addresses Torsin-1A (Homo sapiens) (UniProt O14656). Briefly: torsin A binders from cell lysate, primary screen, small-molecule microarray, wild-type, 635/667 nm (AID 1149). To be noted: COS7 hTOR1A-WT lysate, 635 nm fluorescence, higher = more signal.
Experiment [19] has the same target. Briefly: small-molecule binders of mutant TOR1A in lysate, primary screen, cell lysate, small-molecule microarray, COS7 lysate, 635/667 nm fluorescence (AID 1150).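 Note: score pools 667 nm emission and signal to noise measuring lysate protein binding.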 Conditions: COS7 hTOR1A mutant lysate, 635 nm fluorescence, higher = more signal.
For experiment [20], the system named is Sonic hedgehog protein (Shh). Kind of experiment: small-molecule binders of Shh protein, primary screen, biochemical, small-molecule microarray, 635/667 nm fluorescence (AID 1151).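 Note: Shh protein binding to compounds spotted on small-molecule microarray slides; score combines spot fluorescence intensity with signal-to-noise across triplicate slides.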 To be noted: small-molecule microarray binding, 635 nm fluorescence; higher = more signal.

The results in this text go back to PubChem BioAssay.

The structures appear in SMILES notation. The source made the active and inactive calls. Unless noted, the rule behind the calls is not given here.

Torsin-1A (Homo sapiens), sequence (O14656 whole entry, looked up): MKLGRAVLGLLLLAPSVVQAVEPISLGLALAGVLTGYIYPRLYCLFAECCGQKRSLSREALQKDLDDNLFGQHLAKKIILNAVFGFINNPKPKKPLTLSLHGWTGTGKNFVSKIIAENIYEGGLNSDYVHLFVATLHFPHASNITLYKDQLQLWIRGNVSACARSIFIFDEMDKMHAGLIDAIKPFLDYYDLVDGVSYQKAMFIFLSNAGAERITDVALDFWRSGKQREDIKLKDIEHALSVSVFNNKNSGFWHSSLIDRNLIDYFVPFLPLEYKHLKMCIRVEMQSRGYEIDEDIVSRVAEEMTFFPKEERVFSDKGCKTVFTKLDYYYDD
Follistatin (Homo sapiens), sequence (P19883 whole entry, looked up): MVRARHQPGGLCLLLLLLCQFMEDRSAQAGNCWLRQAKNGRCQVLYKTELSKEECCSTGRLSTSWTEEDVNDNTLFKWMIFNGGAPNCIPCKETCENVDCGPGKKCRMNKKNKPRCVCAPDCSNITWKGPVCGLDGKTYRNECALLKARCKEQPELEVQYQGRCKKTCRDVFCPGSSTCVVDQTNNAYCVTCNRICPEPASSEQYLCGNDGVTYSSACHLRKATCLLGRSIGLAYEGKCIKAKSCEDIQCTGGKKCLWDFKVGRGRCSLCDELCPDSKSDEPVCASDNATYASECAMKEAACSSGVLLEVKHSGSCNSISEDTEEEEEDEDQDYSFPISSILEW
Fibroblast growth factor 2 (Homo sapiens), sequence (P09038 whole entry, looked up): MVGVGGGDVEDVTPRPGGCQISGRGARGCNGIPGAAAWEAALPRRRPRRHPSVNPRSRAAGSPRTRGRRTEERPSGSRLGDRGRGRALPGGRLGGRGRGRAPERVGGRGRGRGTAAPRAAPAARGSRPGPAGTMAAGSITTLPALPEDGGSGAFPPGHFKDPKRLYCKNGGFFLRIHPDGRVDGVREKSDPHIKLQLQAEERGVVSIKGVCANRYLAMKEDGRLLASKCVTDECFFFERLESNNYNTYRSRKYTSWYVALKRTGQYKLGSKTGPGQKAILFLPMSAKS
Streptavidin (Streptomyces avidinii), sequence (P22629 whole entry, looked up): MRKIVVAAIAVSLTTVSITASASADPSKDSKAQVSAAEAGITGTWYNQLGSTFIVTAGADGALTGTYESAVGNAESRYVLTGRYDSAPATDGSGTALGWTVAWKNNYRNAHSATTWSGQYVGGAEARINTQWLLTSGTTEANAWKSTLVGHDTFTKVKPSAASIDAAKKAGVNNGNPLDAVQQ

`CCOC(=O)C1=C[C@@H](C(C)(C)C)N(S(=O)(=O)c2ccc(C)cc2)[C@H]1c1ccc(Cl)c(Cl)c1`: the composite z-score in [1] came out at 0.978; in experiment [2] it was 1.21; in [3], 0.606; in [4], 0.968; in [5], 0.654; in experiment [6], 0.202. Besides, the composite z-score in experiment [8] worked out at 0.495; in experiment [9], 0.945; in experiment [11], 0.28; in [16], 1.04; in experiment [17] it was 0.196; in [18], 0.126. For the same compound, the results for the composite z-score in experiment [19] and in [20] were 0.837 and 0.202, respectively. The z-score was 3.07 in experiment [7]; 1.34 (inactive) in [10]; -4.01 (inactive) in [12]; 0.599 (inactive) in [13]; 0.229 (inactive) in experiment [14]; 0.303 (inactive) in [15].
`CCCC[C@@H]1C[C@H]1[C@@H](NC(=O)c1ccccc1)c1ccccc1`: the composite z-score in [1] is 1.47; in experiment [2], -0.23; in experiment [3], 0.202; in [4], 0.244; in experiment [5], 0.671; in experiment [6], 0.085. Besides, the composite z-score was -0.235 in experiment [8]; 0.136 in [9]; 0.209 in experiment [11]; 0.0499 in experiment [16]; 0.401 in experiment [17]; -0.477 in experiment [18]. Further, the composite z-score is -0.0734 in [19] and -0.412 in experiment [20]. Further, the z-score was -1.03 in experiment [7]; 1.19 (inactive) in experiment [10]; -0.877 (inactive) in [12]; 0.727 (inactive) in experiment [13]; 0.0041 (inactive) in experiment [14]; 0.79 (inactive) in experiment [15].
Take `COC(=O)[C@@]1(Cc2ccc(OC)cc2)[C@H]2c3cc(C(=O)N4CCCC4)n(CCc4ccccn4)c3C[C@H]2CN1C(=O)c1ccccc1`: the composite z-score in experiment [1] is 0.0421; in experiment [2], 0.201; in experiment [3], 0.579; in experiment [4] it was 0.821; in [5] it was -0.29; in [6] it was -0.676. Further, the composite z-score in [8] was -0.91; in experiment [9] it was 0.0844; in experiment [11] it was -0.249; in experiment [16], 0.698; in experiment [17], -0.0332; in experiment [18], -0.166. Moreover, the composite z-score in experiment [19] was determined as 1.1; in experiment [20] it was 0.429. Further, the z-score was -1.29 in experiment [7]; 2.15 (inactive) in experiment [10]; -0.784 (inactive) in experiment [12]; -0.304 (inactive) in experiment [13]; 0.201 (inactive) in experiment [14]; 0.404 (inactive) in experiment [15].
Regarding `Cc1ccc(N2C(=O)c3ccccc3[C@](C)(C(=O)NCCN3CCOCC3)[C@@H]2c2ccc(CO)cc2)nc1`, the composite z-score in [1] was 0.267; in experiment [2], -1.74; in [3], -1.16; in experiment [4], -1.02; in experiment [5], -0.419; in experiment [6] it was -0.833. Moreover, the composite z-score in experiment [8] was -1.26; in experiment [9], -1.32; in [11], -0.538; in experiment [16], -0.932; in [17], -0.211; in experiment [18], -2.51. Further, the composite z-score in experiment [19] was -1.62; in [20] it was 0.465. The z-score in experiment [7] was -0.807; in experiment [10] it was 0.952 (inactive); in [12] it was -0.28 (inactive); in experiment [13] it was -0.398 (inactive); in experiment [14], -0.258 (inactive); in [15], -0.37 (inactive).
Take `COCCOC(=O)N1C(=O)[C@@]2(c3cc(C#CCCO)ccc31)[C@H](C(=O)NC[C@H](O)c1ccccc1)[C@H]1C(=O)O[C@H](c3ccccc3)[C@H](c3ccccc3)N1[C@@H]2c1ccc(OCCO)cc1`: the composite z-score in experiment [1] was found to be 0.714; in experiment [2], 1.18; in experiment [3], 1; in experiment [4], 0.951; in [5], 1.28; in experiment [6], 1.24. In addition, the composite z-score in experiment [8] came to 1.42; in experiment [9] it was 0.246; in experiment [11], 0.041; in experiment [16], 0.738; in experiment [17], 0.0444; in experiment [18] it was 0.269. Besides, the values for the composite z-score in experiment [19] and in [20] were 0.126 and 1.85, respectively. The z-score is -1.27 in experiment [7]; -1.09 (inactive) in [10]; -3.14 (inactive) in [12]; -1.71 (inactive) in experiment [13]; -1.97 (inactive) in experiment [14]; -1.18 (inactive) in [15].
